The results in this text go back to PubChem BioAssay (NCI).

Molecules are shown by their SMILES. Compounds without any hit were thinned out: in the full panel of roughly 83,000, 20% have a hit.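 In brief: 96-well plates, 48 h treatment, single concentration, percent growth endpoint.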 The source made the active and inactive calls. The calls were made as follows: active = growth percent below 10; inactive = the rest.

The first assay concerns NCI-H226 lung. Kind of assay: NCI-60 one-dose screen, 48 h (100 = growth as untreated, 0 = no growth, -100 = all killed). The note with it: 10 µM unless noted.
Turning to `CC(C)(C)c1nc2c(s1)c1nc(N)ncc1c1ccc(NS(=O)(=O)c3c(F)cccc3F)c(F)c12`, the growth is 65.4% (inactive).

Take `COc1cc(C(=O)N2CCN(c3ccccc3OC)CC2)c(NC(=O)c2cnccn2)cc1OCc1ccccc1`: the growth is 88.3% (inactive).

Turning to `c1ccc(-c2cn3ccnc3c(-c3ccc4c(c3)ncn4C3CCCCC3)n2)cc1`, the growth is 106% (inactive).

For the molecule `C#Cc1ccccc1NC(=O)c1sc2nc3c(cc2c1N)CCCCC3`, the growth is 88.3% (inactive).

For `O=C1[C@@H](OS(=O)(=O)CC(F)(F)F)[C@H](c2ccc(F)cn2)N1c1cc2c3ccccc3ccc2c2ccccc12`, the growth is 92.3% (inactive).

In the case of `CC(C)CSc1nc(Nc2ccccc2)c(C#N)c(-c2ccc(F)cc2)n1`, the growth was 6.87% (active).

In the next assay the test system is NCI-H322M lung. The description is as above. The note with it: 10 µM unless noted.
Regarding `Cc1cc2ccccc2c[n+]1CC(=O)c1ccc(-c2ccccc2)cc1`, the growth was 78.3% (inactive).

Consider `COC(=O)c1ccc2c(c1)n(Cc1ccc3ccccc3c1)c[n+]2Cc1ccc2ccccc2c1`, for which the growth is 57.2% (inactive).

Take `Cc1c(Cl)cccc1NC(=O)c1sc2nc3c(cc2c1N)CCCCC3`: the growth is 49.8% (inactive).

Take `C=C1C(=O)O[C@H]2[C@H]1CC/C(COC(=O)c1cn(C)c3ccccc13)=C\CC[C@@]1(C)O[C@@H]21`: the growth is 85.2% (inactive).

In the case of `Sc1cccc2cccnc12`, the growth was 36.3% (inactive).

Take `O=C(CCl)N1CCCc2ccccc21`: the growth is 94% (inactive).

With `Cc1cccc(C)c1NC(=O)CN(CC(C)C)CC(O)COc1ccccc1` (centres undefined), the growth is 97.7% (inactive).

Regarding `OCCNc1nc(NCCO)nc(Nc2ccc(C3=NN(c4cc(Cl)cc(Cl)c4)C(c4ccc(Cl)cc4)C3)cc2)n1` (centres undefined), the growth is 14.6% (inactive).
